From PubChem BioAssay AID892 (National Center for Advancing Translational Sciences (NCATS), 2007)
About 20 (0.03%) of roughly 75,000 compounds were called active. Calls come from the whole dose curve; as a rule, active = well fitted inhibition curve with a large enough effect; inconclusive = small, poorly fitted or top-dose-only effect; inactive = no such curve, though single readings can be large or run the other way. A selection follows.

biological target: Breast cancer type 1 susceptibility protein (Homo sapiens) (UniProt P38398); assay: qHTS Assay for Inhibitors of BRCT-Phosphoprotein Interaction (Red Fluorophore); details: BRCT-phosphopeptide binding, red fluorescence polarization; series mostly up to 76.9 µM; activity change, negative = inhibition: at the top concentration
Protocol: NIH Molecular Libraries Screening Centers Network [MLSCN]
NIH Chemical Genomics Center [NCGC]
PI Name: Natarajan, Amarnath; University of Texas
A complex of BRCT (C-terminal portion of BRCA1, MW ~35 kDa, His-tagged) and fluorescently labeled pBACH1 phosphorylated 10 aa peptide fragment of BACH1, a helicase implicated in DNA repair, is incubated with library members. Inhibitors of BRCT-pBACH1 binding are detected by a decrease in the fluorescence polarization (FP) of the fluorophore. In order to minimize the effect of fluorescence artifacts and to increase the overall robustness of the screen, the compound library members were incubated in separate reactions with rhodamine-labeled probe-protein complexes. Protein and labeled probes were supplied by Dr. Amarnath Natarajan, Department of Pharmacology and Toxicology, University of Texas Medical Branch Galveston, TX.
Assay Buffer: 16mM Na2HPO4, 4 mM NaH2PO4, 150 mM NaCl, 1 mM EDTA, 1 mM DTT, 0.02% NaN3, and 0.01% Tween 20 at pH 7.3.
Assay Controls: 100 nM TAMRA labeled decapeptide dispensed into columns 3 and 4 to generate negative control (full inhibition of
binding, -100 % activity). 100 nM labeled decapeptide/100 nM protein in columns 1, 2, 5 - 48. Titration of unlabeled decapeptide control (from 10 mM, then 1:2 dilution in duplicate) pin-transferred to column 2, rows 1 to 16. Column 1 is neutral.
Three uL of reagents were dispensed to 1536-well Greiner black solid-bottom plates. Compounds and controls (23 nL) were transferred via Kalypsys PinTool. The plates were incubated for 12 min at room temperature, and then read on ViewLux (Perkin-Elmer) High-throughput CCD imager using BODIPY for the rhodamine-labeled decapeptide probe polarization filter sets. During dispense, reagent bottles were kept submerged into 4 deg C water bath and all liquid lines were covered with aluminum foil to minimize probe and protein degradation. All screening operations were performed on a Kalypsys robotic system (Kalypsys, Inc., San Diego, CA) containing one RX-130 and two RX-90 anthropomorphic robotic arms. The timing and order of assay plates passing through the screening system were adjusted such that each compound library plate was assayed against the fluorescein- and rhodamine-labeled assay systems at immediately adjacent time points.
% is set by controls: 0 for no effect and ±100 for the full control effect.

Chain of Breast cancer type 1 susceptibility protein (Homo sapiens) (P38398 whole entry, looked up): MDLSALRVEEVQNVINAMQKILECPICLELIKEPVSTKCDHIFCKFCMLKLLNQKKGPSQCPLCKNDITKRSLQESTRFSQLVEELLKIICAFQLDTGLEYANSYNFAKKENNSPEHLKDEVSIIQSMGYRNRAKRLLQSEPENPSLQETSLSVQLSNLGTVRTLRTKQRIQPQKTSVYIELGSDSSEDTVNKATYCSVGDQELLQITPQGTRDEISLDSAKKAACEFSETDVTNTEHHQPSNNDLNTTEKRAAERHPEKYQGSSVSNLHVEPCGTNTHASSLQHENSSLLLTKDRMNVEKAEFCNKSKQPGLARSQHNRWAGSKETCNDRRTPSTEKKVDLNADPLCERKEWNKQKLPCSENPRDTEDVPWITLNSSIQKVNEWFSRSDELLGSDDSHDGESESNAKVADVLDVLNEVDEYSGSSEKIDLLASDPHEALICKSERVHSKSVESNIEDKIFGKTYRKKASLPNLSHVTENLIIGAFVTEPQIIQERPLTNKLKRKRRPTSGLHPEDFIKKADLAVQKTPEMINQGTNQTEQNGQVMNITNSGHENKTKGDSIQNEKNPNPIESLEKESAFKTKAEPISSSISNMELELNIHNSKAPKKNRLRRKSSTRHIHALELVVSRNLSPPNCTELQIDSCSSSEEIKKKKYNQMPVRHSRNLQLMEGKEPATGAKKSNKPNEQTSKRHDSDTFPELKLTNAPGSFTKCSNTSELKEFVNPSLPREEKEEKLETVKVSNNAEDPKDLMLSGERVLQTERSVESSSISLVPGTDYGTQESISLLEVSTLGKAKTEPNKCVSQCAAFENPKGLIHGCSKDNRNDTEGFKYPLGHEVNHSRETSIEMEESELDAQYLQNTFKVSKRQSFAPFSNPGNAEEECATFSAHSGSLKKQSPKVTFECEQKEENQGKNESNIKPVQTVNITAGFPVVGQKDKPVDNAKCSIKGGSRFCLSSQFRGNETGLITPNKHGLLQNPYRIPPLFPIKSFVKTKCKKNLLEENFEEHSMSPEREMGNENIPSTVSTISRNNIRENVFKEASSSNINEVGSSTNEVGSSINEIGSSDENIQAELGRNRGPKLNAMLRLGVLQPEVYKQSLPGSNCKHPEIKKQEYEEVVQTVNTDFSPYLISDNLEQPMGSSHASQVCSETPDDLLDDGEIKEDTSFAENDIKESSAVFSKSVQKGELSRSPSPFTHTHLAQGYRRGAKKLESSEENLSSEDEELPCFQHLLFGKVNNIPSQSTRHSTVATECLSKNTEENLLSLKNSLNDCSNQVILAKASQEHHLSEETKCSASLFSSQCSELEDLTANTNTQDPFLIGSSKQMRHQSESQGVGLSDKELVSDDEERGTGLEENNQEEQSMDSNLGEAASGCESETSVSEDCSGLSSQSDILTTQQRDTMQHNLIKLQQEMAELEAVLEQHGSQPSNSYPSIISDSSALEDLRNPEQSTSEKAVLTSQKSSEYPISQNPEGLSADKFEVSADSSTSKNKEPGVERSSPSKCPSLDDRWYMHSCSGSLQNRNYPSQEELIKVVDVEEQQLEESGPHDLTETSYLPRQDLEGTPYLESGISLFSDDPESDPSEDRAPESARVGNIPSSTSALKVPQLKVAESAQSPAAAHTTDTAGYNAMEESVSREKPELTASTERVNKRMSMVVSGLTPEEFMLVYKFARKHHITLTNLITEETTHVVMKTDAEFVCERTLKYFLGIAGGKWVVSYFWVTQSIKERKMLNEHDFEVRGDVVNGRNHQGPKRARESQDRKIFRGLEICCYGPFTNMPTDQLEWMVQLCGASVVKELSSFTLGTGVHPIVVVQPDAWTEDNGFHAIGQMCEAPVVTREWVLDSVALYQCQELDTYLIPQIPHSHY

Activity change, negative = inhibition, inactive:
CCOC(=O)Nc1ccc2c(c1)N(C(=O)CN1CCN3CCCC3C1)c1ccccc1CC2 (stereo not given) -0.847%, COc1ccc(C)cc1-n1nnnc1SCC(=O)c1cc(C)n(Cc2ccco2)c1C 0.289%, O=C(CN1CCN(c2ccccc2F)CC1)c1ccc2c(c1)OCO2 -0.354%, COc1ccc(OC)c(NC(=O)CN2CCN(C(=O)c3ccco3)CC2)c1 -0.4%, COCCn1nnnc1C(c1ccccc1Cl)N1CCN(c2ccccc2OC)CC1 (stereo not given) 0.147%, COC(=O)[C@@H]1C[C@@]2(O)[C@H](O)[C@H](O)[C@H](O)C[C@H]2N1CC1CCCCC1 1.56%, CC(C)Oc1ccc(C2NC(=O)NC2=O)cc1 (stereo not given) 0.371%, O=C(CN(Cc1ccccc1)C(=O)c1ccc2c(c1)OCCO2)NCc1ccc2c(c1)OCO2 0.515%, CC(=O)N1CCC2(CCCN(Cc3ccccc3)C2)CC1 -2.8%, COc1ccccc1NC(=O)CSc1nnc(Cc2cccn2C)n1-c1ccc(F)cc1 -0.19%, O=C(CSc1ncccn1)NC(=O)NCc1ccccc1 -0.146%, Cc1ccsc1C(=O)OCC(=O)c1cc(C)n(CC2CCCO2)c1C (stereo not given) -2.25%, COc1ccc(NC(=O)CCNC(=O)Cn2ccc3ccccc3c2=O)c(OC)c1 1.77%, Cc1ccccc1CSc1nnc(-c2cccnc2)n1N -1.84%, COc1cc(C(=O)N(Cc2ccc(N(C)C)cc2)C2CCS(=O)(=O)C2)cc(OC)c1OC (stereo not given) -2.5%, CCCCCCN(C(=O)CCCCCN1C(=O)NC(c2ccc(C(F)(F)F)cc2)C(C(=O)OCc2ccccc2)=C1C)C(C(=O)NCCCC)c1ccc(OCC(=O)OC)c(C(=O)OC)c1 (stereo not given) -1.73%, CC1CCc2sc3nc(N4CCN(CCO)CC4)n4ncnc4c3c2C1 (stereo not given) -1.52%, Cc1ccc(NC(=O)N2CCC(C(=O)NCc3ccc(F)cc3)CC2)cc1 -0.897%, CC(CCC(=O)O)C1CCC2C3C(O)C[C@@H]4CC(O)CC[C@@]4(C)C3CC[C@@]12C (stereo not given in full), Cn1c(=O)c2[nH]c(NCC3CCCO3)nc2n(-c2ccccc2)c1=O (stereo not given) 0.15%, FC(F)(F)c1cccc(Nc2ncnc3ccccc23)c1 0.0326%, CCOC(=O)C1CCN(C(=O)Nc2ccc(Cl)cc2)CC1 -0.981%, CCS(=O)(=O)N1CCC(C(=O)N2CCN(c3ccccc3)CC2)CC1 -1.29%, CCN(CC)CCNC(=O)C1c2ccccc2C(=O)N(C)C1c1cn(C)c2ccccc12 (stereo not given) 1.12%, CCCCC(=O)Nc1cc(C)c2c(=O)oc3ccccc3c2n1 1.23%, COc1ccc(CCNC(=O)CSc2nnc(-c3cccc(F)c3)o2)cc1OC -0.833%, COC(=O)C1=C(C)OC(N)=C(C#N)C1c1cc(OC)ccc1OC (stereo not given) -1.63%, C[C@H](CCC(=O)NCC(=O)O)[C@H]1CC[C@H]2[C@H]3[C@@H](C[C@@H](O)[C@]12C)[C@]1(C)CC[C@H](O)C[C@@H]1C[C@@H]3O 1.09% [at 34.4 µM], CCOc1ccccc1NC(=O)c1cc(S(=O)(=O)N2CCC3(CC2)OCCO3)ccc1F -0.357%, COC(=O)CC1C(C)(C)C(OC(C)=O)C2CC3=C4CC(=O)OC(c5ccoc5)[C@]4(C)CCC3[C@@]1(C)C2=O (stereo not given in full) -0.484%, CCOc1cc(CO)ccc1OCC(=O)N1CCCCC1 0.944%, O=C(Nc1nc2cc3c(cc2s1)OCCO3)c1cccc(S(=O)(=O)N2CCOCC2)c1 0.128%, CN(C(=O)COc1nnc(-c2cccs2)c(-c2cccs2)n1)c1ccccc1 0.0324%, COCC(C)n1c(SCc2ccc(C(=O)OC)o2)nc2ccccc2c1=O (stereo not given) 0.312%, CO[C@H]1COC(=O)[C@@H](OCc2ccccc2)/C=C\[C@H](C)[C@@H](OC)COC(=O)[C@H](OCc2ccccc2)/C=C\[C@@H]1C 3% [at 15.4 µM], CCC(c1nnnn1C1CCCC1)N1CCN(C(=O)c2ccco2)CC1 (stereo not given) -1.2%, CC1CCCCN1CC(=O)NCc1ccc2c(c1)OCO2 (stereo not given) 1.54%, O=C(NCc1ccccn1)c1c(O)c2c([nH]c1=O)CCCC2 0.105%, O=C(CC1OC(=O)c2ccccc21)NC1CCCCC1 (stereo not given) -2.01%, COc1ccc(-c2nc(CS(=O)CC(=O)NCc3ccccn3)c(C)o2)cc1 (stereo not given) -19%, Cc1nnc(SCc2cc(=O)[nH]c(N3CCN(Cc4ccccc4)CC3)n2)s1 0.597%, CC(C)NC[C@H](O)c1ccc2ccccc2c1, Cc1nc2nc3c(cn2n1)C(=O)CC(c1ccccc1)C3 (stereo not given) 2%, COCCCNC(=O)Cn1cc(C(=O)C2CC2)c2ccccc21 0.296%, CN(c1ccc(C(=O)N2CCc3ccccc3C2)cc1)S(C)(=O)=O 0.655%, COCCCNC(=O)COc1cc(C)c(Cl)c(C)c1 -0.153%, Cc1cccc(OCc2nnc(SCC(=O)N3CCN(C(=O)c4ccco4)CC3)n2C)c1C -1.17%, CCCOC(=O)Nc1sc2c(c1C(=O)OCC)CCC2 -0.873%, CCOC(=O)c1cnc(-n2nc(C)cc2C)nc1-n1nc(C)cc1C 1.6%, CN(C(=O)CSc1nnnn1-c1ccccc1)C1CCCCC1 0.11%, Cc1ccc(Cn2ccc(NC(=O)c3cc(C(C)C)on3)n2)cc1 -1.44%, COc1ccccc1N1CCN(C(=O)c2c(-c3c(Cl)cccc3Cl)noc2C)CC1 -1.13%, Cc1ccccc1NC(=O)Cc1nnc(SCC(=O)N2CCN(c3ccccc3)CC2)n1C -0.997%, CCCCCCC(=O)N(O)C1CC(=O)N(c2ccccc2)C1=O (stereo not given) 0.0619%, C=CCNC(=O)C12CC3CC(C1)CC(C(=O)NCC=C)(C3)C2 1.88%, COC(=O)N1CCC2(CCCN(c3ccncc3)C2)CC1 0.168%, O=C1NC(c2cc3c(cc2Cl)OCO3)Oc2ccccc21 (stereo not given) -0.188%, COC(=O)[C@H](C)[C@H]1C[C@]1(C)[C@H](NC(=O)OCc1ccccc1)c1ccccc1 -0.78%, CN(c1ccccc1)c1ccc(/C=c2\s/c(=C(/C#N)C(=O)C(C)(C)C)n(Cc3ccco3)c2=O)cc1 0.0549%, Cc1cccc(NC(=O)CSC(N)=O)c1C 1.83%, Cc1ccc(N)cc1-n1c(C)ccc1C -0.377%, CCCCOc1ccc(NC(=O)CSCC(=O)OCC)cc1 1.6%, CCOCCc1c(O)nc(SCC(=O)NCc2ccco2)[nH]c1=O 0.81%, Cc1cc(NS(=O)(=O)c2ccccc2)no1 0.303%, CCOC(=O)C1CCc2nc3ccccc3c(=O)n21 (stereo not given) 0.238%, Cc1ccccc1N1CCN(S(=O)(=O)C[C@@]23CC[C@H](C[C@H]2NC(=O)[C@@H](N)CCS(C)(=O)=O)C3(C)C)CC1 1.13%, CC(=O)N1CCN(c2ccc(NCc3ccc(C(C)C)cc3)cc2)CC1 -0.552%, O=C(CC1(O)C(=O)N(CN2CCOCC2)c2ccccc21)c1ccccc1 (stereo not given) -1.06%, O=C(CCSc1ccccc1)NCCSc1ccccn1 -0.965%, Cc1cc(C)c2cc(CN(Cc3cccs3)Cc3nnnn3CC3CCCO3)c(=O)[nH]c2c1 (stereo not given) 0.129%, N#CCC(=O)NC(=O)NCC1CC1 -0.938%, O=C1Nc2ccccc2C12Nc1ccccc1S2 (stereo not given) -1.05%, Cc1nc2ccc(C(=O)N3CCSCC3)cc2s1 0.85%, CN1CCN(c2ncncc2-c2ccc(C(=O)N(C)C)cc2)CC1 0.793%, CC1(C)SC2C(NC(=O)COc3ccccc3)C(=O)N2C1C(=O)O (stereo not given) 1.66%, CCn1cc(C(=O)N2CCN(C3CCCCC3)CC2)c2cc(OC)c(OC)cc2c1=O -2.62%, CN1[C@@H]2CC[C@H]1CC(NC(=O)c1nn(C)c3ccccc13)C2 (stereo not given in full) -2.5%, CC(C)(C)Oc1ncc(Br)c(OC(C)(C)C)n1 -0.0878%, C[N+](C)(C)CCCCCNCC12CC3CC(CC(C3)C1)C2 2.52%, CCCC(C(=O)N1CCOCC1)N1C(=O)C2C3C=CC(C3)C2C1=O (stereo not given) -0.786%, CN1CCCC(OC(=O)COc2ccc(Br)cc2)C1 (stereo not given) 0.984%, CCC1=C(OC(=O)N(CC)CC)N2C(=O)OC(=NCCc3c[nH]c4ccccc34)[C@]2(C)[C@H]2C1=CC[C@H]1C(=O)N(CC)C(=O)[C@H]12 -2.69%, COC(=O)C1C(=O)c2c([nH]c(C(=O)OCCSC)c2C)CC1C (stereo not given) -0.968%, CC(C)(C)[Si](OCC[C@@H]1C[C@@]1(C)[C@@H](NP(=O)(c1ccccc1)c1ccccc1)c1ccccc1)(c1ccccc1)c1ccccc1 0.34%, COc1ccc(-c2oc3cc(OC)ccc3c2C(=O)c2ccc(C#N)cc2)cc1 -0.0684%, CCOC(=O)c1c(C)[nH]c(C)c1C(=O)CSc1nc(N)cc(N)n1 3.67%, O=C1c2ccccc2C(O)N1Cc1ccccc1Cl (stereo not given) 0.325%, CSc1nnc2c(n1)OC(c1ccsc1)N(C(C)=O)c1ccccc1-2 (stereo not given) -0.404%, COC(=O)c1ccc(CSc2ccccc2C)o1 -1.04%, COc1ccc(-c2nc3cnc(Oc4ccccc4)nc3n(Cc3cccs3)c2=O)cc1 -1.57%, CC1=NC2(CCCc3c2no[n+]3[O-])N(O)C1(C)C (stereo not given) -0.694%, COc1cc(C2C(C(=O)c3ccc(C)o3)=C(O)C(=O)N2Cc2cccnc2)ccc1O (stereo not given) 0.46%, Cc1c(-c2nn(C)c(=O)c3ccccc23)oc2ccc(F)cc2c1=O 0.563%, O=C(C1CCN(CC2CCCCC2)CC1)N1CCCC1 -0.503%, COC(=O)[C@@H]1C[C@@]2(O)[C@@H](O)[C@@H](O)[C@@H](O)C[C@H]2N1Cc1ccc(C)s1 1.57%, CC(C)(C)c1ccc(C(=O)CSc2ncn[nH]2)cc1 -3.08%, C=CCSc1nnc(Cn2c(=O)sc3ccccc32)n1C -0.684%, CCCC(=O)Nc1ccc(Cl)c(NC(=O)c2ccc(Br)o2)c1 -0.589%, NC(=O)CSc1oc(-c2cccs2)nc1S(=O)(=O)c1ccccc1 -0.411%, COC(=O)c1cn(C)c2ccc(S(=O)(=O)N3CC(C)CC(C)C3)cc2c1=O (stereo not given) 0.974%, COc1ccc(-c2nnc(SCC(=O)NC3CCCCC3)o2)cc1OC -0.73%, Cc1ccccc1-c1nc(N(C)Cc2ccco2)c2ccccc2n1 -1.42%, CC(C)OCCCNC(=O)CNC(=O)c1cccs1 2%, Cc1ccc2cccc(O)c2[n+]1[O-] 0.606%, O=C(c1ccc(=O)[nH]c1)N(Cc1ccco1)C1(C(=O)NC2CCCCC2)CCCCC1 0.273%
